Holding throughout (assay type): functional
Experiment [1] concerns the target Solute carrier family 2, facilitated glucose transporter member 1 (Homo sapiens) (UniProt P11166). The experiment in a line: ST_JUDE_LEISH: Cytotoxicity at 2uM final concentration against transgenic Leishmania Mexicana promastigotes LmGLUT1 that are glucose transport deficient and complemented with the human glucose transporter GLUT1. Activity is measured by DNA content using SYBR green in vitro.

Experiment [2] addresses Hexose transporter 1 (Plasmodium falciparum) (UniProt O97467). The experiment in a line: ST_JUDE_LEISH: Cytotoxicity at 2uM final concentration against transgenic Leishmania Mexicana promastigotes LmPfHT that are glucose transport deficient and complemented with the Plasmodium falciparum hexose transporter. Activity is measured by DNA content using SYBR green in vitro.
The target of experiment [3] is Glucose transporter (Leishmania mexicana) (UniProt O61059). The experiment can be described thus: ST_JUDE_LEISH: Cytotoxicity at 2uM final concentration against transgenic Leishmania Mexicana promastigotes LmGT2 that are glucose transport deficient and complemented with the L. Mexicana glucose transporter 2. Activity is measured by DNA content using SYBR green in vitro.

The structures appear in SMILES notation.

Chain of Solute carrier family 2, facilitated glucose transporter member 1 (Homo sapiens) (P11166 whole entry): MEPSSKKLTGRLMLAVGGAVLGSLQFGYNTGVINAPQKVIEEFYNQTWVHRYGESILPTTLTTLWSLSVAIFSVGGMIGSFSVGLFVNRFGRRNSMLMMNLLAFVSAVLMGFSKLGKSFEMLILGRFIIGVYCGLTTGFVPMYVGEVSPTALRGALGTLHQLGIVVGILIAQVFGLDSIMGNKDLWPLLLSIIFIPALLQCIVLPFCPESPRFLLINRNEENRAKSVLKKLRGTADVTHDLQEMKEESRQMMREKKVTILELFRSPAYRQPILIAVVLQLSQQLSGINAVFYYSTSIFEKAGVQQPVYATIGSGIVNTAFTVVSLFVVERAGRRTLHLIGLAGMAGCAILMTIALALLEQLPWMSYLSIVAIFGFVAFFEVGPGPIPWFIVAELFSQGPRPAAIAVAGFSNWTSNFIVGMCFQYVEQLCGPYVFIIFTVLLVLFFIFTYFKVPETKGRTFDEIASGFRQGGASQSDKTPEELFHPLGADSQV

Consider `COc1cccc(C(=O)N2CCN(Cc3cccc(NC(=O)c4cccs4)c3)CC2)c1`, for which the inhibition in experiment [1] is 2.14%; in experiment [2], 2.18%; in experiment [3], 5.14%.
For `O=C(Nc1ccc(F)cc1)c1nc2ccccc2nc1Cl` the same measures were 4.1%, 3.68% and 4.22%.
As for `Cc1cc(Nc2cccc(C#N)c2)nc(Nc2ccccc2C)n1`, the values for the inhibition in experiment [1], in experiment [2] and in experiment [3] were 77.7%, 91.1% and 52.3%, respectively.
With `Cc1cc(N2CCOCC2)nc(Nc2ccc(NC(=O)Nc3ccc(F)cc3)cc2)n1`, the inhibition in experiment [1] is -0.56%; in experiment [2], -2.91%; in experiment [3], 1.66%.
`Oc1cc(Nc2ccnc3cc(-c4ccc(CN5CCCCC5)o4)c(Cl)cc23)c(Cl)cc1F`: the inhibition in experiment [1] was 1.26%; in experiment [2] it was 1.8%; in experiment [3], 1.57%.
As for `COc1cc2nc(Cl)nc(Nc3ccncc3)c2cc1OC`, the inhibition is 0.52% in experiment [1], -0.73% in experiment [2] and -1.27% in experiment [3].
With `Oc1cc(Nc2ccnc3cc(I)ccc23)ccc1F`, the inhibition in experiment [1] was 1.98%; in experiment [2] it was -0.07%; in experiment [3] it was 0.37%.
On to `Cn1cc(C2CCN(CCCCCNC(=O)/C=C/c3ccc(Cl)c(Cl)c3)CC2)c2cc(O)ccc21`, for which the values for the inhibition in experiment [1], in experiment [2] and in experiment [3] were 1.48%, 2.56% and 1.47%, respectively.
`COc1cccc(-c2cnc(N)c(-c3nc4cc(Cl)c(F)cc4[nH]3)c2)c1`: the inhibition in experiment [1] was 15.6%; in experiment [2], 14.7%; in experiment [3], 8.86%.
Taken in the same sequence, the figures for `CC(C)C[C@H](NC(=O)c1ccc(OCCN2CCOCC2)cc1)C(=O)N[C@H](/C=N/N1CCNC1=O)CCc1ccccc1` were 6.57%, 6.05% and 4.07%.
Consider `CCc1nc2nc(C)cc(Nc3ccc(F)c(Cl)c3)n2n1`, for which the inhibition was -2.16% in experiment [1], -3.69% in experiment [2] and -1.67% in experiment [3].
For `COc1ccccc1C1CCN(C2CCC(NC(=O)/C=C/c3ccc(C(F)(F)F)cc3)CC2)CC1` (centres undefined), the inhibition in experiment [1] was determined as 1.41%; in experiment [2] it was 2.17%; in experiment [3], 2.85%.
On to `O=C(Nc1cccc(-c2ccc(-c3nc4cc(C(F)(F)F)ccc4[nH]3)cc2)c1)c1ccncc1`, for which the inhibition in experiment [1] came to 6.22%; in experiment [2] it was 0.73%; in experiment [3], 5.09%.

A word on the inhibition: it is the relative decrease from the control value, in per cent.

The values are drawn from ChEMBL document CHEMBL3433997, “St. Jude Leishmania screening dataset” (2016).
